The record followed here is PubChem BioAssay (NCATS).

Experiment [1] is described as follows: Counterscreen for APE1 Inhibitors: Fluorescent Dye Displacement Validation Assay (AID 1707).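 Note: plate controls were ThO with dsDNA and no compound for no effect and ThO without dsDNA for full effect.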 A digest of the protocol: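 Loss of Thiazole Orange fluorescence marks promiscuous DNA binders. The dye (250 nM) is mixed with 50 nM abasic-site dsDNA in pH7.5 Tris buffer containing MgCl2, then compounds are added and emission is read once.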
Experiment [2] is described as follows: qHTS for differential inhibitors of proliferation of Plasmodium falciparum line GB4 (AID 1816).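 Note: parasite growth measured after 72 h incubation; 0% = vehicle DMSO and -100% = reference inhibitor.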 As to conditions: Potency: Plasmodium falciparum GB4 proliferation inhibition.
A short description of experiment [3]: qHTS for differential inhibitors of proliferation of Plasmodium falciparum line 3D7 (AID 1876).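 Note: parasite growth measured after three days of culture; 0% = vehicle wells and -100% = reference inhibitor wells.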 For orientation: qHTS replaces the single test concentration by a dilution series.
Experiment [4] can be described thus: qHTS for differential inhibitors of proliferation of Plasmodium falciparum line D10 (AID 1877).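 Note: parasites grown with compound for 72 h before DNA staining; plate controls were vehicle wells for no effect and reference inhibitor wells for full effect.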
Experiment [5] in a line: qHTS for differential inhibitors of proliferation of Plasmodium falciparum line Dd2 (AID 1882).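 Note: series mostly up to about 29 µM; plate controls were DMSO vehicle for no effect and 0.29 µM artemisinin for full effect; nearly all actives have a fitted effect of over 65% in size.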 To be noted: Potency: Plasmodium falciparum Dd2 proliferation inhibition. A digest of the protocol: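 SYBR Green DNA fluorescence (ex 485, em 535 nm) after overnight lysis quantifies parasite growth; compound exposure lasted 72 h at 37 C on infected red cells at 2.5% hematocrit, 0.3% parasitemia (final). Artemisinin 0.29 uM and vehicle wells define normalization.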

Experiment [6] is described as follows: qHTS for differential inhibitors of proliferation of Plasmodium falciparum line HB3 (AID 1886).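 Note: parasites grown with compound for 72 h before SYBR Green readout; plate controls were vehicle for no effect and reference inhibitor for full effect.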 To be noted: Potency: Plasmodium falciparum HB3 proliferation inhibition.
Experiment [7] concerns the target ATP-dependent DNA helicase Q1 (Homo sapiens) (UniProt P46063). As to the kind of experiment: qHTS Validation Assay for Inhibitors of RecQ-Like Dna Helicase 1 (RECQ1) (AID 2353).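 Note: plate controls were DMSO vehicle for no effect and enzyme-free control for full effect.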 The method in brief:
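RECQ1T1 50 nM; forked duplex (20 bp + 30-nt ss tails) 200 nM, ATP 2 mM final; pH 8.0, 2 mM MgCl2, 2.5 ug/ml poly(dI-dC); 15 min compound preincubation; discontinuous kinetic read over 2 h at RT.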

Experiment [8] can be described thus: Quantitative high throughput screen for delayed death inhibitors of the malarial parasite plastid, 96 hour incubation (AID 488745). Note: series mostly up to about 29 µM; % is set by controls: 0 for no effect and ±100 for the full control effect; nearly all actives have a fitted effect of over 70% in size. A digest of the protocol: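 Decreased firefly luciferase luminescence indicates inhibited growth of reporter-integrated P. falciparum after two generations (96 h, 37 C, 5% CO2). Infected erythrocytes at 0.1% parasitemia, 2% hematocrit, in Albumax-supplemented RPMI 1640.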

The nature of experiment [9]: Quantitative high throughput screen for delayed death inhibitors of the malarial parasite plastid, 48 hour incubation (AID 488752). Note: % is set by controls: 0 for no effect and ±100 for the full control effect; nearly all actives have a fitted effect of over 65% in size. The method in brief:
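One-generation (48 h) growth assay: a decrease in luciferase signal from an integrated reporter in P. falciparum-infected red cells (0.1% parasitemia, 2% hematocrit) after compound exposure at 37 C indicates parasite inhibition.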

Experiment [10] addresses M-phase phosphoprotein 8 (Homo sapiens) (UniProt Q99549). In words: qHTS Validation Assay for Inhibitors for MPP8 Chromodomain Interactions with Methylated Histone Tails (AID 488949).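 Note: AlphaScreen signal from MPP8 chromodomain bound to biotinylated H3K9me3 peptide; top concentration of the series differs between compounds; % is set by controls: 0 for no effect and ±100 for the full control effect; nearly all actives have a fitted effect of over 55% in size.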 A digest of the protocol:
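MPP8 (50 nM) was preincubated with biotinylated H3(1-18)K9me3 peptide (50 nM) in PBS pH 7.4, 0.01% Tween-20 for 30 min at room temperature, then with compounds for 30 min; binding was detected by AlphaScreen.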

In experiment [11] the target is Thyrotropin receptor (Homo sapiens) (UniProt P16473). As to the kind of experiment: qHTS Assay for Antagonists of the Thyroid Stimulating Hormone Receptor (AID 488980). Note: series mostly up to about 58 µM; 0% is about no effect. A digest of the protocol: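 HEK293 cells transfected with human TSHR, suspended in HEPES-buffered HBSS with 70 uM RO 20-1724, were treated with compounds plus TSH at EC80 (4 nM final). cAMP was measured by competitive HTRF (cryptate anti-cAMP antibody, cAMP-d2 acceptor).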

The target of experiment [12] is Thyrotropin-releasing hormone receptor (Homo sapiens) (UniProt P34981). In words: qHTS for Small Molecule Agonists and Allosteric Enhancers of Human TRH Receptor: Validation Screen for Agonists (AID 493127;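 active = calcium activation more than 3 SD above the typical response in the agonist read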;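 note: intracellular calcium rise by fluo-8 fluorescence before TRH EC20 addition; 0% is about no effect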). To be noted: TRH receptor agonist cell assay; at 2 µM; stronger effect = higher value. A digest of the protocol: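 Compound-evoked intracellular calcium release in fluo-8-loaded TRHR cells, read kinetically on FDSS (Ex 480/Em 530, 1 s/cycle) after 23 nL pintool transfer. Agonist phase preceded 10 nM TRH EC20 addition.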

The target in experiment [13] is Galactokinase (Homo sapiens) (UniProt P51570). In words: qHTS Validation Assay for Inhibitors of Human Galactokinase (GALK) (AID 493189). Note: 0% is about no effect. A digest of the protocol:
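GALK (5 nM) with 35 uM ATP and 100 uM galactose in HEPES pH8.0, MgCl2, NaCl, DTT, BSA; 1 h at room temperature. Residual ATP read by Kinase-Glo Plus luminescence after 10 min.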

The nature of experiment [14]: Validation screen for small molecules that induce DNA re-replication in SW480 colon adenocarcinoma cells (AID 504364). Note: 0% is about no effect. A digest of the protocol:
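Image-based DNA content read-out: Hoechst stain 40 min, total nuclear fluorescence intensity (ex 405 nm, em 500-530 nm) after 48 h compound exposure of 250 SW480 cells/well at 37 C, 5% CO2, versus DMSO vehicle.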

The target of experiment [15] is Voltage-gated inwardly rectifying potassium channel KCNH2 (Homo sapiens) (UniProt Q12809). As to the kind of experiment: qHTS Assay for Small Molecule Inhibitors of the Human hERG Channel Activity (AID 588834).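 Note: top concentration of the series differs between compounds; % is set by controls: 0 for no effect and ±100 for the full control effect; lower thallium flux fluorescence means stronger hERG block; nearly all actives have a fitted effect of over 50% in size.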 The method in brief:
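In hERG-transduced U2OS cells, dye-loaded for 1 hr at room temperature in dark, test compounds incubated 10 min at 37 °C before thallium stimulation. AC50 values derived by Hill modelling of concentration-response.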

Experiment [16] has as its target Pyruvate kinase (Leishmania mexicana) (UniProt Q27686). In words: qHTS Validation Assay for Activators of Leishmania Mexicana Pyruvate Kinase (AID 959). A digest of the protocol: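 Compounds are tested as eight-point concentration series. Reactions contain 0.2 nM LmPYK E451W, 0.5 mM PEP, 0.1 mM ADP, 7 mM MgCl2 and 50 mM KCl at pH 7.2, run 1 h at room temperature, then read by PKLight luminescence.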

A short description of experiment [17]: qHTS Assay for Identification of Small Molecule Antagonists for Thrombopoietin (TPO) Signaling Pathway (AID 918). Note: potency is the fitted concentration of half-maximal effect; nearly all actives have a fitted effect of over 60% in size. To be noted: TPO-dependent cell signaling reporter, antagonist mode. A digest of the protocol:
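Inhibition read as reduced luciferase luminescence after 24 h at 37 C in IL-3-deprived Ba/F3 cells carrying human TPO receptor and GPIIb-promoter reporter, stimulated with 26 pM TPO (final, its EC50) alongside compound.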

A short description of experiment [18]: qHTS assay for small molecule antagonists of peroxisome proliferator-activated receptor delta signaling (AID 588535; active = well fitted inhibition curve with a large enough effect in the signal ratio, with a control signal flat, not every such curve was filed as active; the % refers to the signal ratio;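 for max response: cells co-treated with a PPAR-delta agonist as stimulator during compound exposure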). As to conditions: HEK293T PPARd-UAS-bla, beta-lactamase FRET ratio, 18 h; 460 nm channel. A digest of the protocol: (§1)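 Titrations were run on PPAR-delta-UAS-bla HEK293T cells in charcoal/dextran-stripped serum, incubated 18 h at 37 C. CCF4 fluorescence (460/530 nm) after 2 h RT; Hill equation yields IC50 and maximal response.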

In experiment [19] the target is Peroxisome proliferator-activated receptor delta (Homo sapiens) (UniProt Q03181). The description is as above. A digest of the protocol: as §1
Experiment [20] has as its target Peroxisome proliferator-activated receptor gamma (Homo sapiens) (UniProt P37231). In words: qHTS assay for small molecule agonists of peroxisome proliferator-activated receptor gamma signaling (AID 588536; active = well fitted curve in the direction sought with a large enough effect in the signal ratio, with a control signal flat, not every such curve was filed as active; the % refers to the signal ratio;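 note: 0% = DMSO basal wells and 100% = rosiglitazone at 2 µM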). The method in brief:
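Using GeneBLAzer HEK293 cells, response was quantified by CCF4 fluorescence and normalized between basal DMSO (0%) and rosiglitazone 2 uM (100%); curves yielded half-maximal stimulation concentration and efficacy.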

Results filed as inconclusive are left out. Active and inactive are the calls of the source. Unless noted, calls come from the whole dose curve; as a rule, active = well fitted curve in the direction sought with a large enough effect; inconclusive = small, poorly fitted or top-dose-only effect, or another doubt; inactive = no such curve, though single readings can be large; an effect the other way counts as inactive or inconclusive.

Peroxisome proliferator-activated receptor delta (Homo sapiens), sequence (Q03181 whole entry, looked up): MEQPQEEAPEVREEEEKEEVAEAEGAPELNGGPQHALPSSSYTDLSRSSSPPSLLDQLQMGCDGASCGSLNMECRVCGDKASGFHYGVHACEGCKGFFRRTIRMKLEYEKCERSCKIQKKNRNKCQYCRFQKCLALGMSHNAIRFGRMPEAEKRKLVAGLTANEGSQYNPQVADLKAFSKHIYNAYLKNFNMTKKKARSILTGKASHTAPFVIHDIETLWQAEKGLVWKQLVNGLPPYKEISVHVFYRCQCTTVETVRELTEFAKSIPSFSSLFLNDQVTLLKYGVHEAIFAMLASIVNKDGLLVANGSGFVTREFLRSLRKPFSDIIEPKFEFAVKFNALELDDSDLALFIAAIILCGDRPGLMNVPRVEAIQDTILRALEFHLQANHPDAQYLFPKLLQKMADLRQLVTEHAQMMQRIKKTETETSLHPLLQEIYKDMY
M-phase phosphoprotein 8 (Homo sapiens), sequence (Q99549 whole entry, looked up): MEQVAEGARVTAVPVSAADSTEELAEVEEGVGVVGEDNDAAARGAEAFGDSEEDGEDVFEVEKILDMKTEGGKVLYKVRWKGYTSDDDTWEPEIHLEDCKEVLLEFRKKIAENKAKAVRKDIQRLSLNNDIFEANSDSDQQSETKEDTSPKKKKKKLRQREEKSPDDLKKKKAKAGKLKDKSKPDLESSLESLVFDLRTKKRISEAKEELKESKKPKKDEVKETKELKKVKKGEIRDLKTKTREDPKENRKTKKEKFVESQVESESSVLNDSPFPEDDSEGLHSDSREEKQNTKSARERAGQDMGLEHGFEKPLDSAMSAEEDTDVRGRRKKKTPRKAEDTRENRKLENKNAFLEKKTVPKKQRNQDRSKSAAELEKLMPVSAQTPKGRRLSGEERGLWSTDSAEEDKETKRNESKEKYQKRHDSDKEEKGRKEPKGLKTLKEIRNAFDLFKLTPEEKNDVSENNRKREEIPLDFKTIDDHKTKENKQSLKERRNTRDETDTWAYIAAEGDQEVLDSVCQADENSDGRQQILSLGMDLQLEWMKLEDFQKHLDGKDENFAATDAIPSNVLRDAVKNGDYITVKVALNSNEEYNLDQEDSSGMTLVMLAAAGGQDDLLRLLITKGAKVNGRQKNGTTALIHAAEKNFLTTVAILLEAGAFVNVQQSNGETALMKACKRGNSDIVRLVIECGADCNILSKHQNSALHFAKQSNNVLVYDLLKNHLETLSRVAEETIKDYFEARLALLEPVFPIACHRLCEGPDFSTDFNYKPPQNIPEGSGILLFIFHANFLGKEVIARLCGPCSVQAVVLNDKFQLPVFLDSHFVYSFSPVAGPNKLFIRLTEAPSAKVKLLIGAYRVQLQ
Voltage-gated inwardly rectifying potassium channel KCNH2 (Homo sapiens), sequence (Q12809 whole entry, looked up): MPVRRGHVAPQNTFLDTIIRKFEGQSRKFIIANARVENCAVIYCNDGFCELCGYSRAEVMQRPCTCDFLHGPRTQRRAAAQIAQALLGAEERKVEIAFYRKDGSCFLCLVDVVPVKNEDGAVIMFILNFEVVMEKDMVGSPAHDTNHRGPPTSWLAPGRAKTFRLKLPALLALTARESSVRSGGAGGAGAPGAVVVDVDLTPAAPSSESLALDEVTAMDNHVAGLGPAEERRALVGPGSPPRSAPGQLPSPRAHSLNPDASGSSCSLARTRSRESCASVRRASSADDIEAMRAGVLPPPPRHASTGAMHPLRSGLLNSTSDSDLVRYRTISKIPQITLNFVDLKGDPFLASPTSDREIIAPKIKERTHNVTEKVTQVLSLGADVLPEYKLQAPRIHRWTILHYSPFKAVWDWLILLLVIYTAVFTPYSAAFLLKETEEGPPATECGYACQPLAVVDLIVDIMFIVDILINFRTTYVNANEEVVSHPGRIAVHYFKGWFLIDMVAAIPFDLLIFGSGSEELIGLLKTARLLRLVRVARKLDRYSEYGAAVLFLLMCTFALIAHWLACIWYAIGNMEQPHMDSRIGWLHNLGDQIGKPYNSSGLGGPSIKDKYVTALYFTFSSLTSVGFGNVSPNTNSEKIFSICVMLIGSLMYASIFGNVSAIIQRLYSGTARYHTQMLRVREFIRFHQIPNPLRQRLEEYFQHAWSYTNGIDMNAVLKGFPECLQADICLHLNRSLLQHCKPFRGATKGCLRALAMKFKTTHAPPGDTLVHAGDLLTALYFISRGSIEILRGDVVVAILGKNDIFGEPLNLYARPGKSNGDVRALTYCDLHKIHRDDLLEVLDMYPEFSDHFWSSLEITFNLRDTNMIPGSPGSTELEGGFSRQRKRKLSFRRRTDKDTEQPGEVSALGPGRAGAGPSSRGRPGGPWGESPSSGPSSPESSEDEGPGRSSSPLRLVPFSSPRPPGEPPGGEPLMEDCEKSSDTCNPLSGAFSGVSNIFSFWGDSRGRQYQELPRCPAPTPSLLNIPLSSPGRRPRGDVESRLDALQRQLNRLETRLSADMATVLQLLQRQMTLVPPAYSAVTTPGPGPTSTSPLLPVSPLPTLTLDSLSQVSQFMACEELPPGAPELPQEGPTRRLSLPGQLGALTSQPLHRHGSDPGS
Thyrotropin receptor (Homo sapiens), sequence (P16473 whole entry, looked up): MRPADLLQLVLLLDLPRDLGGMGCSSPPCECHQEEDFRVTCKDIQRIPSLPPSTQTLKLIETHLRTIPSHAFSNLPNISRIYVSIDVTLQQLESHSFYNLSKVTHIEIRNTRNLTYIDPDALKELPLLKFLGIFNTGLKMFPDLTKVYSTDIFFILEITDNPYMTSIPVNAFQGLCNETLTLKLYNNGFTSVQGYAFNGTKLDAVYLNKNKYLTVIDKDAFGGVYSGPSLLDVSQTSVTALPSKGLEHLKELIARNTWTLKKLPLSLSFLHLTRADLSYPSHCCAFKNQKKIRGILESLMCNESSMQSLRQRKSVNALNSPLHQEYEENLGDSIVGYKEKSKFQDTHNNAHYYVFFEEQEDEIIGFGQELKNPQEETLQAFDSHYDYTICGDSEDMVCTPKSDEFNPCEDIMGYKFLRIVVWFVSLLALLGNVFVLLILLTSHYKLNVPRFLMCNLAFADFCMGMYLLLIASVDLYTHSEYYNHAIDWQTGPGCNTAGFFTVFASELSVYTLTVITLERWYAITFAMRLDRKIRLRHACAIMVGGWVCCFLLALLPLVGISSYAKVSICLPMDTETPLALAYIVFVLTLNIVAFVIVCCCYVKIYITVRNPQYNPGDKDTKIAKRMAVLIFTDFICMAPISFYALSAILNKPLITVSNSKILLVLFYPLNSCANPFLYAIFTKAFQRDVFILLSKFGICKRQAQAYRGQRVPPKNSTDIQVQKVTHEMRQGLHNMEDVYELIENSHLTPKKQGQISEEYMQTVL
Pyruvate kinase (Leishmania mexicana), sequence (Q27686 2-499 E452W): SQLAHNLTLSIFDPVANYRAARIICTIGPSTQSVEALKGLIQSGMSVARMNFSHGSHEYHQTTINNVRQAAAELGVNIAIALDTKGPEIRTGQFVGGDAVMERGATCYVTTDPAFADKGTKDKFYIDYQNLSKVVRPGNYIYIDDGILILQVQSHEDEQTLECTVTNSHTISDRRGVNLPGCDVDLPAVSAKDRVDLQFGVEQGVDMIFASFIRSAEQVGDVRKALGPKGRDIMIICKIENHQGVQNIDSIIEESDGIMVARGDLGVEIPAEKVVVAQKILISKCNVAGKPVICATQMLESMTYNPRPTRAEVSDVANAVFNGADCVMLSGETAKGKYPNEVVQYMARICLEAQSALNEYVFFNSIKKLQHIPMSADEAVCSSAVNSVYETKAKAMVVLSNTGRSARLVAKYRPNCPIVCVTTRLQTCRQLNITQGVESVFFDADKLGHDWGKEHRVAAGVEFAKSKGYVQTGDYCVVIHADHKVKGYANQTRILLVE
Peroxisome proliferator-activated receptor gamma (Homo sapiens), sequence (P37231 whole entry, looked up): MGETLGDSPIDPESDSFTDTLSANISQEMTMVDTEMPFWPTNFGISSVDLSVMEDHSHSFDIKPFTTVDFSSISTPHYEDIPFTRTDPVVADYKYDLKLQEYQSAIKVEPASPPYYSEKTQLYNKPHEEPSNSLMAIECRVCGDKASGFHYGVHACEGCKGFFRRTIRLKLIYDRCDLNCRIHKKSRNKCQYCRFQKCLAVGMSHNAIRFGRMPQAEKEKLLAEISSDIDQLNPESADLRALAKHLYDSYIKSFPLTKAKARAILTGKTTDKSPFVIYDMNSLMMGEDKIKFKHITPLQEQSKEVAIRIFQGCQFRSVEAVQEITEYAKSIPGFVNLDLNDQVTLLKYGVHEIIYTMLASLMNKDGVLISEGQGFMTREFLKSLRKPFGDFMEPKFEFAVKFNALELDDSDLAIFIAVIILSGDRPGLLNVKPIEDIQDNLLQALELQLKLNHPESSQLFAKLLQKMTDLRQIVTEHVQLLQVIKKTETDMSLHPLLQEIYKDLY
ATP-dependent DNA helicase Q1 (Homo sapiens), sequence (P46063 whole entry, looked up): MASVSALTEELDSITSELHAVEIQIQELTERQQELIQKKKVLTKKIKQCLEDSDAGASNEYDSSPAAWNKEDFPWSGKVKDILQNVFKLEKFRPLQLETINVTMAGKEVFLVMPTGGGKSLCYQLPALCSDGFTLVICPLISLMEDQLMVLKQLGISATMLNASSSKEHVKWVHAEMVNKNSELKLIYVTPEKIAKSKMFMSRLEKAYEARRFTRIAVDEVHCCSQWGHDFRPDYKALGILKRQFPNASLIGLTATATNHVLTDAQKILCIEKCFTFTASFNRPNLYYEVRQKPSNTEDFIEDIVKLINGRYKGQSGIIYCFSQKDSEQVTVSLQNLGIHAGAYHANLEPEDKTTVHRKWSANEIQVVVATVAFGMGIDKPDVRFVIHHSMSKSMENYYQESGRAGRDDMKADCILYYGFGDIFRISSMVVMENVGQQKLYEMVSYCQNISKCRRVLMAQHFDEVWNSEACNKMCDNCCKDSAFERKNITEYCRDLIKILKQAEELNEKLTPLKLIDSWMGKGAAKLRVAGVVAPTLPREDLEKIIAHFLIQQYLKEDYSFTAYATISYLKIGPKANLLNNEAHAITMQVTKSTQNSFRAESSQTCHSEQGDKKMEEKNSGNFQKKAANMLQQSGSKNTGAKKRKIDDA

Turning to `COc1ccccc1NC(=O)Nc1nc(-c2cccnc2)nc2ccccc12`, the Potency entry in experiment [1], in [2], in experiment [3], in experiment [4], in experiment [5] and in experiment [6] was “inactive” each time. For the same compound, the Potency entry in [7], in experiment [8], in experiment [9], in experiment [10] and in [15] was “inactive” each time. The outcome in experiment [11], in experiment [13] and in experiment [14] was inactive. In addition, the activation in [12] is 0.25% (inactive).
With `N[C@]1(C(=O)O)CCc2cc(C(=O)O)ccc21`, in experiment [16], the Potency was 15.8 µM (active).
Consider `CC(C)(C)c1ccc(S(=O)(=O)/C=C\C#N)cc1`, for which the Potency in experiment [17] was 0.794 µM (active).
Turning to `CC(C)=CCC/C(C)=C/CC/C(C)=C/CO`, the max response in [18] is -3.54%. The call in [19] and in experiment [20] was inactive.
